In PubChem BioAssay (NCI):
About 83,000 compounds went through this panel and 20% of them were active in at least one assay; those are over-represented in the sample as a whole.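 Note: values are percent growth. 100 is the growth of untreated cells, values between 100 and 0 indicate rising inhibition; between -100 and 0 indicates cell death.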 Values without a mark were called inactive. The source made the active and inactive calls. Rule for the calls: active = growth percent below 10; inactive = the rest.

What was measured:
Experiment in all cases: NCI-60 one-dose screen, 48 h (100 = growth as untreated, 0 = no growth, -100 = all killed)
Conditions in all cases: 10 µM unless noted
HCT-15 colon = tested on: HCT-15 colon
HT29 colon = tested on: HT29 colon
SNB-75 CNS = tested on: SNB-75 CNS
SNB-19 CNS = tested on: SNB-19 CNS
U251 CNS = tested on: U251 CNS
PC-3 prostate = tested on: PC-3 prostate
SK-MEL-5 melanoma = tested on: SK-MEL-5 melanoma
UACC-62 melanoma = tested on: UACC-62 melanoma
LOX IMVI melanoma = tested on: LOX IMVI melanoma
SK-MEL-28 melanoma = tested on: SK-MEL-28 melanoma

SMILES | growth (HCT-15 colon) | growth (HT29 colon) | growth (SNB-75 CNS) | growth (SNB-19 CNS) | growth (U251 CNS) | growth (PC-3 prostate) | growth (SK-MEL-5 melanoma) | growth (UACC-62 melanoma) | growth (LOX IMVI melanoma) | growth (SK-MEL-28 melanoma)
COc1cc2ncnc(Nc3ccc(F)c(Cl)c3)c2cc1OCC(=O)N1CCN(c2ccc(F)cc2)CC1 | 92.7% | 86.7% | 91.2% | 83.6% | 107% | 94.6% | 98.2% | 87.9% | 93.3% | 98.4%
CCCn1c(=S)sc2c1nc(C)n1c(Nc3ccccc3)nnc21 | 74.8% | 87.5% | 102% | 70.8% | 60.9% | 93.5% | 35% | 32.3% | 66.2% | 104%
C=CCn1c(SCC(=O)Nc2ccc(C(=O)/C=C/c3cc(OC)c(OC)c(OC)c3)cc2)nnc1-c1cc(-c2ccc(OC)cc2)nc2ccccc12 | 83.4% | 101% | 85.1% | 90.3% | 88.3% | 80% | 94.9% | 90.1% | 94.9% | 101%
COc1ccc(NC(=O)c2cccc(C3CCc4c(cc(OC)c(OC)c4OC)O3)c2)cc1 (stereo not given) | 17.3% | 6.06% (active) | 13.1% | 33.3% | 23.4% | 5.96% (active) | 4.29% (active) | 31.6% | 28.7% | 47%
Fc1ccc(COc2ccc(Nc3ncnc4sc5c(c34)CCCC5)cc2)cc1 | 92.6% | 77.8% | 113% | 100% | 90.8% | 72.2% | 95.5% | 72.1% | 99.5% | 91.5%
CCN1C(=O)N(CC)C2C1NN=c1s/c(=C\c3cc4ccccc4[nH]3)c(=O)n12 (stereo not given) | 12% | 5.58% (active) | 32.1% | 45.1% | 7.49% (active) | 13.2% | -5.91% (active) | 22.2% | 17.4% | 52.2%
CC(=O)Nc1c(Cl)cc(Cl)c2c1Cc1cc([N+](=O)[O-])ccc1-2 | 89.7% | 81.4% | 58% | 99.8% | 74.3% | 81.2% | 103% | 102% | 76.8% | 100%
Cc1ccc(O)c(NC(=O)c2ccc(CNc3ccnc(C(F)(F)F)c3)cc2)c1 | 49.9% | 66.4% | 72.5% | 87.1% | 82.1% | 78.8% | 36.5% | 13.9% | 40.6% | 109%
C[Se]C(=O)CC1=C2C=C(F)C=CC2/C(=C\c2ccc(S(C)=O)cc2)C1C (stereo not given) | 15% | 13.8% | -25.5% (active) | -22.7% (active) | -36.3% (active) | 20.4% | -87.7% (active) | 30.9% | -68.4% (active) | 4.39% (active)
C=CCN=C(N)SCCCCCCSC(N)=NCC=C | 96.4% | 73.2% | 98.8% | 102% | 87.4% | 68.5% | 101% | 87.5% | 93.1% | 103%
CCCCN1C(=O)/C(=c2\sc3n(c2=O)NC2C(N=3)N(CC)C(=O)N2CC)c2ccccc21 (stereo not given) | 33.5% | 16% | 11.2% | 61.9% | 33.8% | 45.1% | 55% | 37.4% | 47.6% | 65.6%
CC(C)CCSc1nc(Nc2ccccc2)c(C#N)c(-c2ccccc2)n1 | 55.3% | 50.7% | -10.1% (active) | 19.3% | 2.98% (active) | 68.8% | 95.2% | 89.9% | 25.5% | 82.1%
C[C@@H]1O[C@@H](O[C@@H]2C[C@H](c3ccc4c(c3O)C(=O)C3=C(C4=O)[C@@]4(O)C(=O)C[C@](C)(O)C[C@@]4(O)C=C3)O[C@H](C)[C@H]2O)C[C@H](O)[C@@H]1O | 98.9% | 106% | 86.8% | 91.8% | 97.5% | 90.5% | 100% | 94.2% | 91% | 113%
COc1cccc(/C=C/C(=O)c2cc3c(N)c(C(=O)Nc4cccc(Cl)c4C)sc3nc2C)c1 | -57.4% (active) | -80.7% (active) | -1.75% (active) | -35.7% (active) | -78.4% (active) | 13.9% | -31.3% (active) | 1.73% (active) | -64.2% (active) | 16.3%
COc1cc(/C=N/Nc2ccccc2F)cc(OC)c1OC | 89.2% | 93.6% | 103% | 98.3% | 93.3% | 88.7% | 102% | 65.7% | 65.7% | 110%
COc1ccc(C(c2cc(OC)c(OC)c(OC)c2)N2CCCC2)cc1 (stereo not given) | 52.7% | 40.6% | 84.1% | 90.5% | 77.8% | 63.9% | 65.2% | 57.4% | 73% | 80.1%
O=C(CSc1nc2ccc([N+](=O)[O-])cc2[nH]1)Nc1ccc(Br)cc1 | 56.1% | 75.1% | 61.6% | 65.6% | 36.3% | 44.1% | 26.3% | 20.8% | 63.5% | 54.5%
CNC(=O)c1cc(Oc2ccc3nc(NC(=O)Nc4ccc(Cl)c(Cl)c4)sc3c2)ccn1 | 55% | 36.4% | -38.3% (active) | 74.9% | 24% | -24.7% (active) | 72.7% | 75.8% | -91.9% (active) | 41.4%
CC/C=C\C/C=C/C=C1/C(=O)C=C[C@@H]1C/C=C\CCCC(=O)OC | 4.13% (active) | 2.21% (active) | 93.4% | 62.3% | 28.7% | 30.2% | 70.1% | -6.19% (active) | -70% (active) | 36.7%
C#Cc1cccc(Oc2ccc(NC(=O)CCl)cc2)c1 | -29.8% [8.25 µM] (active) | 34.5% [8.25 µM] | 58.2% [8.25 µM] | 54.2% [8.25 µM] | 32.9% [8.25 µM] | 61.7% [8.25 µM] | 6.75% [8.25 µM] (active) | 26% [8.25 µM] | -27.1% [8.25 µM] (active) | 91.8% [8.25 µM]
CCCCCCCCCCCCCCCCCCOc1ccccc1CC(=O)NCC[N+]1(C)CCOCC1 | 91.1% | 29.8% | 46.9% | 25.9% | 10.1% | -46.4% (active) | 75% | 56.3% | 55.5% | 74.7%
CCOC(=O)N1CCN(S(=O)(=O)c2oc(-c3ccc(Cl)cc3)nc2C#N)CC1 | -8.32% (active) | 79.3% | 87.9% | 98.3% | 95.9% | 93% | 97.4% | 98.8% | 10.8% | 105%
COc1ccc(-c2nnc(SCC(=O)Nc3ccc(/C(C)=N\O)cc3)n2-c2ccccc2)cc1OC | 98.6% | 91.2% | -16.5% (active) | 75.8% | 34.4% | 110% | 94.6% | 82.8% | 80.1% | 87.3%
CN(C)c1ccc(/C=C/C(=O)c2ccccc2)cc1 | 62.1% | 62.5% | 100% | 90.4% | 69.3% | 71.6% | 89.3% | 93.1% | 78.3% | 96.8%
N=C(N)c1ccc(-c2ccc(-c3ccc(Cl)cc3)o2)o1 | -78.1% (active) | -58.3% (active) | 69.8% | -68.3% (active) | -95.5% (active) | 43.9% | 76% | -67.4% (active) | -73% (active) | 96.9%
CN(C)c1ccc(-c2cc(-c3ccc(Nc4nc(Nc5ccc(Cl)cc5)nc(Nc5ccc(Cl)cc5)n4)cc3)nc(N)c2C#N)cc1 | 75.9% | 80.3% | 83.8% | 97.8% | 63.3% | 57.7% | 66.7% | 91% | 72.7% | 88.7%
